Laboratory results as given in PubChem BioAssay AID1259313 (Sanford-Burnham Center for Chemical Genomics, 2017).
Where “and” joins values, the source holds several entries; their conditions need not be identical. Equal values may be shown once. Out of some 340,000 compounds screened, about 8,500 (2.5%) were called active. The full list was thinned out, with actives kept by preference. A number with no mark means an inactive call.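 The calls were made as follows: active = melting temperature shift of at least 10% of the positive control shift, at one fixed dose; inactive = the rest.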

tested on: Glutamate receptor ionotropic, NMDA 3A (GRIN3A) ligand-binding domain; assay: NR3A LBD thermal stabilization by compounds – biophysical, differential scanning fluorimetry, uHTS, primary screen (AID 1259313); conditions: at 25 µM, stronger effect = higher value, 0% = protein alone, 100% = glycine-bound protein

SMILES	Tm shift relative to glycine control
Cc1nc(NC(=O)c2ccc3c(c2)OCCO3)ccc1Br	11.1% (active)
O=C(Nc1ccc(Cl)cc1)C1c2cccc[n+]2CC(=O)N1Cc1ccc2c(c1)OCO2 (configuration not stated)	0.68%
CCCC1=Nc2cc(C(=O)NCc3ccco3)ccc2Sc2ccccc21	-20.6%
Oc1c(Br)cc(/C=N/NC(=S)NCC2CCCO2)cc1Br (configuration not stated)	1.71%
O=C(CCn1nnc2ccccc21)OCC(=O)c1ccc([N+](=O)[O-])cc1	-0.44%
COc1ccc(Nc2ccc3ccccc3c2)cc1	1.95%
O=C(COC(=O)C1CCN(S(=O)(=O)c2ccc3c(c2)OCCO3)CC1)Nc1ccccc1OC(F)F	10.1% (active)
Cc1cc(C)c2c(-n3cccc3)c(NC(=O)OCc3ccccc3)sc2n1	0.08%
O=C(Nc1cc(S(=O)(=O)N2CCOCC2)ccc1Cl)c1cc(=O)c2ccccc2o1	0.31%
Cc1ccc(Sc2cc(C(=O)c3ccccc3C(=O)O)ccc2[N+](=O)[O-])cc1	2.48%
Cn1ccc(=NC=C(C#N)C#N)c2ccccc21	-0.6%
CCCCCCCCCCOC(=O)Cn1c(COc2cccc(OC)c2)[n+](C)c2ccccc21	17.8% (active)
O=C(/C=C/c1ccc(Cl)cc1)Nc1ccc(Br)cn1	0.46%
CCc1ccc(Nc2n[n+](-c3ccccc3)c(-c3cccc(Cl)c3Cl)s2)cc1	16% (active)
COc1cccc(CC2(CO)CCCN(Cc3ccc(OC(F)F)cc3)C2)c1 (configuration not stated)	25.6% (active)
CCC(C)n1[nH]c(=O)cc1N (configuration not stated)	-2.66%
C/C(CC(O)(/C=N/O)c1ccccc1)=N\O (configuration not stated)	1.21%
COCCn1nnnc1C(c1ccccc1Cl)N1CCN(c2ccccc2OC)CC1 (configuration not stated)	2.04%
CC12C(=O)N(n3cnnc3)C(=O)C1C1C=CC2C1 (configuration not stated)	0.47%
O=C(CN1CCOCC1)N/N=C/c1ccc(-c2ccc(Br)cc2)o1	-2.4%
COc1ccc(/C=C(\C#N)c2c[nH]c3ccccc23)cc1	35.2% (active)
CC(=O)Nc1ccc(NC(=O)COc2ccc(-c3ccccc3)cc2)cc1	12.4% (active)
COc1cc2c(cc1OC)C(C(=O)Nc1cc(C)c(OC)c(C)c1)CC(=O)N2 (configuration not stated)	0.68%
C=CCn1c(P(C)(=O)O)nc2ccccc21	-0.35% and 1.55%

SMILES	Tm shift relative to glycine control
CC(=O)c1c(C)[nH]c(C(=O)OCC(=O)Nc2c(C)n(C)n(-c3ccccc3)c2=O)c1C	0.41%
CN(C)c1ccc(NC(=O)CSc2n[nH]c(-c3ccco3)n2)cc1	0.92%
CC(C)(C)C(=O)Nc1cccc(-c2ccc[nH]2)n1	11.2% (active)
O=C(COC(=O)/C=C/c1cccc(Cl)c1)NCCc1ccccc1	0.53%
O=C(CCNC(=O)c1ccccc1)NN=Cc1ccc(Br)o1	-3.41%
CC(=O)Nc1ccc(OC(=O)COc2ccc(Br)cc2)cc1	17.5% (active)
COc1ccc(S(=O)(=O)N2CCOCC2)cc1NC(=O)c1ccc(OCC(C)C)c(OC)c1	3.09%
CCN(CC)c1ccc(NC(=O)c2ccc(=O)[nH]c2)cc1S(=O)(=O)Nc1ccc(OC)cc1	-4.98%
CN(C)c1ccc(/C=C/C(=O)c2ccc(O)cc2)cc1[N+](=O)[O-]	5.36%
CCNC(=S)Nc1ccc(OC(F)(F)F)cc1	-1.13%
O=C(CSc1nnc(-c2ccncc2)o1)Nc1cccc(Cl)c1	-2.14%
Cc1ccc(C)c(NC(=O)COC(=O)Cn2c(C)csc2=O)c1	3.33%
COc1ccc(Cl)cc1C=CC=Nc1ccc(S(N)(=O)=O)cc1	-9.77%
COC(=O)c1ccc(NC(=O)C(C)N2C(=O)c3ccccc3C2=O)cc1 (configuration not stated)	-0.85%
O=C(Nc1ccc(S(=O)(=O)Nc2nccs2)cc1)c1cccc(S(=O)(=O)N2CCOCC2)c1	-7.34%
S=C(NCC1COc2ccccc2O1)Nc1ccc(Br)cc1 (configuration not stated)	14.7% (active)
CCOc1ccc(NC(=O)c2cc(C)nc3ccccc23)cc1	-0.84%
COc1cccc(CNS(=O)(=O)c2csc(C(N)=O)c2)c1	2.62%
COc1ccccc1N(CC(=O)N1CCCCC1)S(=O)(=O)c1ccccc1	0.84%
CCOC(=O)C1CCN(C(=O)Nc2ccc(Cl)cc2)CC1	3.57%
Cc1ccc(NC(=O)CC2C(=O)N(Cc3ccccc3)C(=S)N2NC(=O)c2cccc(F)c2)c(C)c1 (configuration not stated)	19.1% (active)
CC(=O)/C(=N\Nc1ccc(Cl)cc1Cl)Sc1cccc2cccnc12	-8.55%
Cc1nn(C)cc1/C=C1\CCC/C(=C\c2cn(C)nc2C)C1=O	-1.19%
